Screening results as filed in PubChem.
JMJD2C inh = human JMJD2C demethylase inhibition | Q9H3R0 | GST-JMJD2C(1-420) H3K9me3 demethylation, DELFIA europium | inhibition, % at 2.35 µM | 330,000 tested, 0.069% active;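 active = more than half of a compound's replicate wells show inhibition beyond 50%, single wells judged on their own value; inconclusive = some, but no more than half, of replicates pass 50% inhibition; inactive = no replicate passes 50% inhibition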;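 also: signal counts dimethyl H3K9 product captured on neutravidin plate; 0% = median of DMSO wells and 100% = 0.3 times that DMSO median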
Target sequence (Q9H3R0 1-420 limits assumed): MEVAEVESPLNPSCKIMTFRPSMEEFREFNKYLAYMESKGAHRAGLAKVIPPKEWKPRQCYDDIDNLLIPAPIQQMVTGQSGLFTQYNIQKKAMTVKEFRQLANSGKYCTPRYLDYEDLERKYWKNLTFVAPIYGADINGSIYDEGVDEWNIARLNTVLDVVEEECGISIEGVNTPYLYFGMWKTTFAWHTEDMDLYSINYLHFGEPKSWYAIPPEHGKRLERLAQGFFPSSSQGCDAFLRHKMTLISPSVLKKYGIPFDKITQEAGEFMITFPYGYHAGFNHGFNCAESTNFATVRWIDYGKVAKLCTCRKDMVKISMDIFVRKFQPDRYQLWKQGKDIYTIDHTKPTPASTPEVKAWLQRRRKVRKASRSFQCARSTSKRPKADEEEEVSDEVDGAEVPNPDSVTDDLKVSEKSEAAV
Yeast superoxide = lowers age-related superoxide in aged yeast cells | superoxide response (% of plate mean), % at 10 µM | 330,000 tested, 0.18% active | S. cerevisiae aged cells, superoxide DHE fluorescence; stronger effect = lower value;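 active = superoxide response under a set limit, about three screen SD below normal, cut at about 65% in these data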;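 also: yeast aged for seven days with compound at 30 °C before DHE staining; 100% = average MFI of all compound-treated wells on the plate with controls excluded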
V-ATPase pHluor = yeast V-ATPase proton transport regulation by pHLuorin. S. cerevisiae, pHLuorin cytosolic pH fluorescence. response, % at 10 µM. 350,000 tested, 0.37% active. AID 504577; in the data active = response mostly above about 7.3%, no sharp cut-off; inactive = mostly below about 5.4%; also: actives read high
PKA-R2B activ = PKA-R2B complex activation. P22694+P31323. PKA-R2B holoenzyme dissociation, Cy5-IP20 fluorescence polarization; R2B truncated from residue 108, S112A mutant; 0% DMSO only, 100% 113 µM cGMP. activation, % at 11.4 µM. 340,000 tested, 0.079% active;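 active = activation above a cutoff set at the mean over all compounds plus 3 SD, cut at about 18% in these data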;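 also: higher means more holoenzyme dissociation and a rise in polarization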
PolyA inhibitor = blocks polyadenylation in yeast reporter cells | S. cerevisiae SKY197-pL101 polyadenylation reporter, beta-gal luminescence; efflux-impaired pdr1/pdr3 knockout yeast; score 100 = 6 SD above DMSO | activity score, % at 12 µM | 300,000 tested, 0.02% active;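 active = lowest replicate activity score at least 50, where 100 means six control SD above control mean; inconclusive = lowest score under 50 but half or more replicates reach 50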;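 also: yeast exposed to compound for 9 h at 30 °C; higher score means more reporter readthrough which indicates perturbed polyadenylation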
PKA-R1A activ = PKA-R1A complex activation. 340,000 tested, 0.083% active. PKA-R1A dissociation, Cy5-IP20 fluorescence polarization; scaled: DMSO 0%, 113 µM cGMP 100%. AID 504707. P00514+P68181. activation, % at 11.4 µM;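 active = percent activation above the mean of all tested compounds plus 3 SD, cut at about 19% in these data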;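 also: higher means more PKAc released from R1A so a rise in polarization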
CR mimetic CP = confirmation of caloric restriction mimetics inhibiting yeast age-related superoxide | shares compounds with Yeast superoxide | S. cerevisiae aging, superoxide DHE fluorescence; stronger effect = lower value | superoxide response (% of plate), % at 10 µM | 850 tested, 1% active | AID 434994;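 active = superoxide signal below 65% of the plate average of sample wells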;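 also: cells aged with compound for 7 days at 30 degrees C before staining; 100% equals mean DHE fluorescence of all compound wells on the plate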
DHE counter = DHE fluorescence interference, counter-screen artifact; shares compounds with Yeast superoxide; S. cerevisiae BY4741, flow cytometry; stronger effect = lower value; fluorescence response, % at 10 µM; 850 tested, under 10 active; AID 435000;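 active = fluorescence response below 15%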;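 also: percent of the mean fluorescence averaged over all compound wells on the plate; lower means stronger quenching of DHE signal or ROS scavenging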
Numbers without * were called inactive; i = inactive; u = inconclusive; x = no result given. Rows were chosen to be rich in hits. Some 0.78% of all compounds tested hit in one or more screens of this group.

SMILES	JMJD2C inh	Yeast superoxide	V-ATPase pHluor	PKA-R2B activ	PolyA inhibitor	PKA-R1A activ	CR mimetic CP	DHE counter
O=[N+]([O-])c1cc(Br)c(Nc2ccccc2)c([N+](=O)[O-])c1	6.7	53.2*	-3.0	2.9	-60.7	4.2	84.5	100.3
CC(=O)OCCN(Cc1ccccc1)Cc1ccc2c(c1)OCO2	3.5	64.4*	-0.1	-0.6	-10.7	-6.3	116.2	111.0
Cc1ccsc1CNS(=O)(=O)c1ccc(F)cc1	9.7	60.1*	-0.3	4.8	0.3	3.4	88.3	91.5
O=C(CSc1nc2c(c(C(F)(F)F)n1)CCc1ccccc1-2)NCc1ccco1	-2.1	98.9	2.7	0.7	39.8	8.2	x	x
COc1ccc(C(=O)NCCNC(C)=O)cc1S(=O)(=O)NCc1ccc(Cl)cc1	9.9	100.5	-1.2	-1.2	21.7	12.4	x	x
O=C(CN1CCN(c2ccccn2)CC1)Nc1cccc(F)c1	-16.9	100.6	-1.2	5.5	3.0	11.9	110.2	92.4
CC(C)CCC(CCNCc1ccccn1)c1ccc(Cl)cc1 (stereo not given)	10.8	48.0*	-2.2	-7.2	-3.3	-2.3	106.6	108.9
NS(=O)(=O)c1ccc(S(=O)(=O)c2ccccc2)nc1	x	63.6*	1.1	x	0.0	x	83.3	90.2
Cc1ccccc1C(=O)NC1CCN(CC(=O)Nc2ccc(N(C)C)cc2)CC1	5.6	94.5	-5.2	2.0	13.8	-4.8	x	x
O=c1nc(-c2ccccc2)c2cc(SC(F)F)ccc2[nH]1	i	97.4	0.6	-0.9	-17.6	10.7	x	x
CN(C)S(=O)(=O)c1ccc(NC(=O)CN2CCN(c3ccccn3)CC2)cc1	10.3	80.5	-3.7	3.5	3.9	-10.5	107.4	90.8
CCOc1cc(CNC2CCCC2)c(Cl)cc1OCC(=O)Nc1ccccc1	91.4	84.6	-1.5	8.3	6.3	-2.9	x	x
CC(C)(C)c1ccc(/C=N/OCC(=O)NCc2ccc(F)cc2)cc1	-23.8	62.5*	-2.9	-1.8	10.4	-2.3	101.3	91.0
CN1C(=O)C(C)(C)c2cc(S(=O)(=O)NCCc3ccc(Cl)cc3)ccc21	-24.0	104.2	-2.1	4.3	-16.7	-1.2	x	x
CN(C)c1cccc2c1c(NC(=O)c1ccc(F)cc1)nn2C	2.7	93.7	-2.8	-8.4	-3.3	-3.4	x	x
CC(c1ccco1)N(C(=O)c1ccccc1NS(=O)(=O)c1ccc(Cl)c([N+](=O)[O-])c1)c1ccccn1 (stereo not given)	0.6	65.1*	0.1	-8.1	7.9	-11.7	97.1	88.4
C[C@]12CCC3C(CC[C@H]4CCCC[C@]34C)C1CC[C@@]2(O)CNCCO (stereo not given in full)	2.6	110.6	-1.6	0.9	9.2	-5.1	90.7	95.0
COc1ccc(C2=NS(=O)(=O)N(C)C(C(=O)NC3CCCCC3)=C2)cc1OC	-0.2	89.1	-0.1	-5.4	1.9	-6.7	x	x
Cc1ccc(Cl)cc1NS(=O)(=O)c1cn(C)nc1C	-4.3	60.6*	1.6	8.5	-9.4	3.2	101.6	96.6
COc1ccccc1CCC(=O)N1CCN(S(=O)(=O)c2cc(C(F)(F)F)ccc2Cl)CC1	5.1	105.8	-3.2	-6.0	x	-6.2	x	x
Cc1cc(C(=O)COc2cccnc2[N+](=O)[O-])c(C)n1-c1ccccc1	-19.4	58.0*	-2.6	-4.2	9.0	-1.0	123.4	128.6
CCN1CCCC1CNc1ccc(S(C)(=O)=O)cc1[N+](=O)[O-] (stereo not given)	-10.1	98.0	-2.1	3.0	-2.1	-2.3	x	x
CCCCCC(=O)NC(=S)Nc1cccc(C(C)=O)c1	-0.5	60.2*	3.0	2.8	9.1	-10.0	100.7	94.0
O=C(CN1CCN(c2ccccn2)CC1)Nc1ccc(Cl)c(C(F)(F)F)c1	0.1	102.0	-2.8	-1.4	4.6	2.7	95.4	102.6
Cc1nc(N2CCN(C(c3ccccc3)c3ccccc3)CC2)[nH]c(=O)c1C	1.5	x	-0.3	1.2	5.4	5.3	x	x
SMILES	JMJD2C inh	Yeast superoxide	V-ATPase pHluor	PKA-R2B activ	PolyA inhibitor	PKA-R1A activ	CR mimetic CP	DHE counter
CCOC(=O)c1c(NC(=O)CSc2nnnn2-c2ccccc2OCC)sc2c1CC(C)(C)NC2(C)C	13.5	89.4	-1.8	10.4	10.4	-4.0	x	x
Cc1ccc([N+](=O)[O-])cc1NC(=O)Nc1onc(C)c1C	3.3	96.4	-1.3	-3.9	-8.7	-7.7	x	x
O=C(OCc1c(F)cccc1Cl)c1cnc2ccccc2n1	-14.0	53.6*	-3.8	-10.6	10.4	6.3	101.1	88.1
CCn1c(C)nnc1SCC(=O)Nc1ccc(C(C)=O)cc1	-18.8	58.9*	0.2	5.5	5.9	-0.6	91.3	98.3
CC[C@]1(C(=O)OC)[C@H]2C(=O)N(C)C(=O)[C@H]2[C@H]2CN(C)C(=NC)N21	x	102.5	0.5	-0.7	x	-6.8	x	x
Cc1ccc(NCC(=O)NNC2=NCCC2)c(C)c1	-5.4	112.5	2.5	-8.0	8.7	-6.8	x	x
N#Cc1ccc(S(=O)(=O)NC2CCCCNC2=O)cc1 (stereo not given)	-0.6	107.6	0.2	10.9	16.2	-2.2	x	x
COc1cccc(-c2nnc(SCC(=O)Nc3ccc(OC)c(OC)c3)n2N)c1	-3.3	104.4	-1.5	-2.1	16.1	1.6	110.7	99.2
O=C1CN(S(=O)(=O)c2cc(Br)ccc2Br)CCN1	-6.7	101.2	0.6	-5.8	x	-5.3	x	x
COc1cccc(NC(=O)CN2CCN(CC(=O)Nc3ccc(F)cc3)CC2)c1	-2.2	61.1*	5.9	5.7	-8.2	-0.9	112.6	105.1
Cc1c(Cl)cnc(NC(=O)COC(=O)c2ccncc2)c1Cl	-3.1	95.8	5.9	-9.5	x	7.9	x	x
Cc1ncsc1CCOC(=O)c1ccc(N2CCOCC2)c([N+](=O)[O-])c1	0.7	102.3	2.2	-7.0	2.4	-7.1	x	x
Cc1noc(NS(=O)(=O)c2ccc(N/C=C\C(=O)c3ccc(F)cc3)cc2)c1C	-10.0	93.4	-0.8	x	-11.7	x	x	x
O=c1oc2ccc(Br)cc2cc1-c1nc2ccccc2o1	37.6	106.3	0.8	1.0	-18.0	-0.3	x	x
Cc1cccc(NC(=O)c2nc[nH]c2C(=O)N[C@@H](CC(C)C)C(=O)OCc2ccccc2)c1	5.2	63.3*	3.5	-4.6	0.6	-3.3	91.2	94.4
CCCOc1ccc(NC(=O)C2CC(=O)N3CCCN=C3S2)cc1 (stereo not given)	-1.1	65.0*	1.0	-5.0	-1.9	-2.3	95.3	107.0
